PubChem BioAssay (NCI)
About 79,000 compounds went through this panel and 15% of them were active in at least one assay; those are over-represented in the sample as a whole. Values without a mark were called inactive. Activity calls are given as the source filed them. Rule as the data show it: active = growth inhibition above about 70%; inactive = the rest.

test: NCI Yeast Anticancer Drug Screen. Data for the cln2 rad14 strain (AID 165);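 also: 0% = growth equal to vehicle treated cultures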; conditions: S. cerevisiae cln2 rad14 strain, at 50.0 µM, active compounds read high
In short: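 Yeast carrying cln2 and rad14 alterations (cell cycle control and DNA damage repair) were exposed to compounds. Growth inhibition was measured against vehicle-treated controls.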

| Compound | growth inhibition |
| --- | --- |
| Cc1ccc(NC(=O)/C=C/c2ccccc2)cc1Cl | -5.5% |
| COC(CCCl)c1ccc(C)cc1 (stereo not given) | 3.8% |
| CC1CCCN2C(=O)CN(Cc3ccccc3)CC(=O)N12 (stereo not given) | 13.4% |
| Cn1c(COc2ccc(/C=N\N3CCN(/N=C\c4ccc(OCc5c[n+]6ccccc6n5C)cc4)CC3)cc2)c[n+]2ccccc12 | 25.7% |
| CC(=O)N1Cc2c(N)ncnc2C1C (stereo not given) | -7.25% |
| C(#CCN1CCOCC1)CCCN1CCOCC1 | -17.4% |
| COC(=O)c1nc(=S)[nH]c(C(=O)OC)c1C(=O)c1ccc(OC)cc1 | -7.9% |
| CC1OS(=O)OC1C (stereo not given) | -21.7% |
| O=C(NCCCl)c1ccc(F)cc1 | 0.35% |
| CC(C)N(C(=O)C12CC3CC(CC(C3)C1)C2)C(C)C | 13.2% |
| O=S(=O)(O)CCCC1S(=O)(=O)OCCOS1(=O)=O | -16.4% |
| C[N+]([O-])(C/C=C/c1ccccc1)c1ccccc1 (stereo not given) | 5.45% |
| CN(C)c1ccc(/C=C(\C#N)c2cccc(Br)c2)cc1 | -11.3% |
| CC(C)CC(Br)C(=O)NCC(=O)NCC(=O)O (stereo not given) | 7.95% |
| CC(C)(C)c1cc2c3c(c1)C(C(F)(F)F)(C(F)(F)F)OS3(=O)(O)OC2(C(F)(F)F)C(F)(F)F | -2.25% |
| CC(C)(C)OC(=O)C1C(=O)CC(c2ccccc2)C1c1ccccc1 (stereo not given) | -7.8% |
| COc1ccc(OC)c(NC(=O)Nc2ccc(I)cc2)c1 | 15.1% |
| CC(=O)c1ccc(N=NN(C)C)cc1 | -18.4% |
| COC1=c2\cccc\c2=c2/cccc/c2=c2\cccc\c2=N\1 | 12.2% |
| CCc1c(C(=O)OC)c(C(=O)OC)c(-c2ccc(C)cc2)n1CCn1c(CC)c(C(=O)OC)c(C(=O)OC)c1-c1ccc(C)cc1 | -0.6% |

| Compound | growth inhibition |
| --- | --- |
| COC(=O)c1ccccc1N=NNc1ccc(C(F)(F)F)c([N+](=O)[O-])c1 | -2.35% |
| Nc1ncnc2c1nnn2CC(O)CO (stereo not given) | -25.5% |
| CC1CCOC(/C=C/c2ccccc2)O1 (stereo not given) | 30.1% |
| c1ccc(CC[n+]2ccncc2)cc1 | -10.2% |
| CN(C)c1ccc(Cc2ccc(N(C)C)cc2[N+](=O)[O-])c([N+](=O)[O-])c1 | 6.1% |
| CC12CCC(=O)C=C1CCC1C2C(=O)CC2(C)C1CCC2(O)C(=O)Cn1cc(F)c(=O)[nH]c1=O (stereo not given) | 11.9% |
| Cc1cc(C)c(S(=O)(=O)O)cc1N | -42% |
| COc1ccc(OC)c2c(Nc3ccc(S(=O)(=O)O)c4cc(S(=O)(=O)O)cc(S(=O)(=O)O)c34)cc(C)nc12 | 3.1% |
| CCOC(=O)C1(C(=O)OCC)CCC(C(OC)OC)C(CC(=O)OC)C1 (stereo not given) | -6.5% |
| N=C(N)SCCC(=O)CCSC(=N)N | 32.2% |
| C[N+]1(C)CCC(C(=O)c2ccccc2)CC1 | -17.9% |
| CN(C(=O)/C=C/c1ccccc1)c1ccccc1 | 27.1% |
| C=CS(=O)(=O)CCOc1ccc(Cl)cc1Cl | 97.8% (active) |
| CC1CCCC2(C)CCC(=O)C=C12 (stereo not given) | -13.8% |
| O=C1c2ccccc2CN1c1ccccc1 | 6.45% |
| COC(=O)c1nsc(OC)c1Cl | 8.7% |
| CCN(CC)CCOC(=O)c1ccc(N=C/C=C/C(C#N)=C/NOC)cc1 | 21.4% |
| CCOc1ccc2nc(NC(=O)/C(CC(=O)CC(C3=C(O)c4ccccc4CC3=O)c3ccccc3)=N\O)sc2c1 (stereo not given) | -18.6% |
| Cc1csc2nc(-c3ccco3)nn12 | 15.9% |
| Cc1ccc2snc(C(=O)O)c2c1[N+](=O)[O-] | -1.65% |
